# From PubChem BioAssay
# Unmarked numbers belong to inactive results. The source made the active and inactive calls. Unless noted, no stated cut-off is given here; in the data, active means inhibition above about 44%; inactive means the rest.
# Target: Nuclear receptor subfamily 5 group A member 2 (Homo sapiens) (UniProt O00482)
# Assay: LRH-1 (NR5A2) inverse agonists, retest, confirmation, cell-based, luminescence (AID 651613; in the data active means inhibition above about 42%;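 further: HEK293T cells co-transfected with LRH-1 and StAR promoter luciferase reporter; 0% = vehicle wells and 100% = parental cells lacking receptor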)
# Settings: cell-based LRH-1 luciferase reporter, inverse agonism; at 3.6 µM; stronger effect = higher value
# Chain of Nuclear receptor subfamily 5 group A member 2 (Homo sapiens) (O00482 whole entry, looked up): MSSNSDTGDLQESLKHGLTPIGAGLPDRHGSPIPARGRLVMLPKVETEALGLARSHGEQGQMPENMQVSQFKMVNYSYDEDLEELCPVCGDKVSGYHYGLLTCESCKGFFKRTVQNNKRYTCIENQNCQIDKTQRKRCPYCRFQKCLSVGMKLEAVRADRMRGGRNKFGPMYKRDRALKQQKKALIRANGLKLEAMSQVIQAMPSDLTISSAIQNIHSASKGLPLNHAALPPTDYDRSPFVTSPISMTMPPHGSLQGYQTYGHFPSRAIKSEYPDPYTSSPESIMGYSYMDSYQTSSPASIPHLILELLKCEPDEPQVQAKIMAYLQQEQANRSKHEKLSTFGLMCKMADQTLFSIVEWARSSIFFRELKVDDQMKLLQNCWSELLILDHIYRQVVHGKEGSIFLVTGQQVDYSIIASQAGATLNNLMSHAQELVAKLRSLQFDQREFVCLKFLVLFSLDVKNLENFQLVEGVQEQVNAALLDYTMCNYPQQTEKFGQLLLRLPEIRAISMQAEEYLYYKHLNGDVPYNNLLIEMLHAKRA
row,Compound,inhibition
1,Cc1ccc(S(=O)(=O)CC2CSc3nc4ccccc4n32)cc1 (configuration not stated),65.3% (active)
2,CC1(C)CC(N2CCCC2)=CC(=[N+]2CCCC2)C1,62% (active)
3,CC(=O)NC(c1ccc(Cl)cc1Cl)c1ccc2cccnc2c1O (configuration not stated),102% (active)
4,O=C(CSc1nnc(Cn2nnc3ccccc32)o1)N(Cc1ccc(F)cc1)c1ccccc1,63% (active)
5,COc1cccc2c1C(=O)c1c(O)c3c(c(O)c1C2=O)C[C@@](O)(C(=O)CO)C[C@@H]3OC1CC(N)C(O)C(C)O1 (some centres not stated),87.5% (active)
6,Cc1cccc(-n2c(CNC(=O)c3ccccc3)nnc2SCC(=O)Nc2nccs2)c1,10.1%
7,Cc1ccc(C#CC[N+]2(CC#Cc3ccc(C)cc3)CCCCC2)cc1,74.2% (active)
8,CCN(CC)S(=O)(=O)c1cc(NC(=O)CNc2cccc(S(=O)(=O)N3CCCC3)c2)ccc1C,61.7% (active)

# Target: Steroidogenic factor 1 (Homo sapiens) (UniProt Q13285)
# Assay: SF1 (NR5A1) inverse agonists, counter-screen for LRH-1 inverse agonist project, cell-based, luminescence, high throughput (AID 651614);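 further: cells cotransfected with StAR promoter reporter and SF1 expression vector; 0% = vehicle on cells with receptor and 100% = vehicle on cells lacking receptor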
# Settings: cell-based SF1 luciferase reporter, at 3.6 µM, stronger effect = higher value
# Chain of Steroidogenic factor 1 (Homo sapiens) (Q13285 whole entry, looked up): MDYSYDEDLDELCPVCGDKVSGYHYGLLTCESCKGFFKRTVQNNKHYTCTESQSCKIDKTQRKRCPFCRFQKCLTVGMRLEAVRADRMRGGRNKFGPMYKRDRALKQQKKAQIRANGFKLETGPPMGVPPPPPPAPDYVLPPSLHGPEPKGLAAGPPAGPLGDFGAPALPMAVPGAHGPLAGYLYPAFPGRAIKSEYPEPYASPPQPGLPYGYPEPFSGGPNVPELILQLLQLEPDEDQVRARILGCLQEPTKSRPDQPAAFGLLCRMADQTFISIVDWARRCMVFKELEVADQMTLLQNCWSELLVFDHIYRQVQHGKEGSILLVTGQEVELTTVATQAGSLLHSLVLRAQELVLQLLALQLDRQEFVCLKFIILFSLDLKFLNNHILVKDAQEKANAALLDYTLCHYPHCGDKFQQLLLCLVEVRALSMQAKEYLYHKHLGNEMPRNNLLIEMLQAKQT
row,Compound,inhibition
1,CN(C)c1ccc(Sc2ccc3nc(N)nc(N)c3c2)cc1,61.6% (active)
2,NS(=O)(=O)c1ccc(N=Nc2c(O)[nH]c3ccc(Br)cc23)cc1,30.4%
3,NC(=O)[C@H]1CC2(CC(c3cccc(NC(=O)COc4ccc(Cl)cc4)c3)=NO2)CN1C(=O)Cc1ccc([N+](=O)[O-])cc1 (some centres not stated),50.3% (active)
4,COCCn1c(SCCCC(=O)c2ccc(Br)cc2)nnc1-c1ccncc1,46% (active)
5,CC1(c2ccc3ccccc3c2)NC(=O)N(CC(=O)N2CCN(Cc3ccccc3)CC2)C1=O (configuration not stated),58% (active)
6,O=C(N/N=C/c1ccc(O)cc1)c1ccc(COc2cc(Cl)ccc2Cl)o1,47.1% (active)
7,COc1ccc(CNC(=O)c2cccc3c(-c4cccnc4)coc23)cc1OC,66.4% (active)
8,CN(Cc1ccccc1)C(=O)c1ccc(NC(=O)Cc2ccc(NC(=O)C3CCCN(C(=O)CCc4ccccc4)C3)cc2)cc1 (configuration not stated),64.3% (active)
9,CN(C)CCNc1ccc2nnn3c4ccc(O)cc4c(=O)c1c23,71.5% (active)
10,CCCOc1ccc(Cc2c(Cl)nc(SC)nc2NC)cc1,55.9% (active)
11,O=C(Nc1nonc1NC(=O)c1cccs1)c1cccs1,66% (active)
12,CN(C(=O)c1cccc(NC(=O)Cc2ccc(NC(=O)C3CCCN(C(=O)CCc4ccccc4)C3)cc2)c1)C1CCCCC1 (configuration not stated),48.5% (active)
13,COc1cccc2c1C(=O)c1c(O)c3c(c(O)c1C2=O)CC(O)(C(C)=O)CC3OC1CC(O)C(O)C(C)O1 (configuration not stated),17.4%
14,Cc1sc2ncnc(NCC3COc4ccccc4O3)c2c1C (configuration not stated),46.1% (active)
15,Cc1ccc(S(=O)(=O)CC2CSc3nc4ccccc4n32)cc1 (configuration not stated),54.6% (active)
16,CC1(C)CC(N2CCCC2)=CC(=[N+]2CCCC2)C1,55.2% (active)
17,CC(=O)NC(c1ccc(Cl)cc1Cl)c1ccc2cccnc2c1O (configuration not stated),86.8% (active)
18,O=C(CSc1nnc(Cn2nnc3ccccc32)o1)N(Cc1ccc(F)cc1)c1ccccc1,56.7% (active)
19,COc1cccc2c1C(=O)c1c(O)c3c(c(O)c1C2=O)C[C@@](O)(C(=O)CO)C[C@@H]3OC1CC(N)C(O)C(C)O1 (some centres not stated),70.6% (active)
20,Cc1cccc(-n2c(CNC(=O)c3ccccc3)nnc2SCC(=O)Nc2nccs2)c1,17.1%
21,Cc1ccc(C#CC[N+]2(CC#Cc3ccc(C)cc3)CCCCC2)cc1,65.3% (active)
22,CCN(CC)S(=O)(=O)c1cc(NC(=O)CNc2cccc(S(=O)(=O)N3CCCC3)c2)ccc1C,54.9% (active)

# Test system: not listed separately
# Assay: VP16 transactivation reporter inhibitors, counter-screen for LRH-1 inverse agonist project, cell-based, luminescence, high throughput (AID 651615; in the data active means inhibition above about 33%)
# Settings: Gal4-VP16 luciferase reporter cells, at 3.6 µM, stronger effect = higher value
row,Compound,inhibition
1,CN(C)c1ccc(Sc2ccc3nc(N)nc(N)c3c2)cc1,80.2% (active)
2,NS(=O)(=O)c1ccc(N=Nc2c(O)[nH]c3ccc(Br)cc23)cc1,8.51%
3,NC(=O)[C@H]1CC2(CC(c3cccc(NC(=O)COc4ccc(Cl)cc4)c3)=NO2)CN1C(=O)Cc1ccc([N+](=O)[O-])cc1 (some centres not stated),52.5% (active)
4,COCCn1c(SCCCC(=O)c2ccc(Br)cc2)nnc1-c1ccncc1,44.7% (active)
5,CC1(c2ccc3ccccc3c2)NC(=O)N(CC(=O)N2CCN(Cc3ccccc3)CC2)C1=O (configuration not stated),48.8% (active)
6,O=C(N/N=C/c1ccc(O)cc1)c1ccc(COc2cc(Cl)ccc2Cl)o1,57.9% (active)
7,COc1ccc(CNC(=O)c2cccc3c(-c4cccnc4)coc23)cc1OC,67.4% (active)
8,CN(Cc1ccccc1)C(=O)c1ccc(NC(=O)Cc2ccc(NC(=O)C3CCCN(C(=O)CCc4ccccc4)C3)cc2)cc1 (configuration not stated),55.8% (active)
9,CN(C)CCNc1ccc2nnn3c4ccc(O)cc4c(=O)c1c23,75.9% (active)
10,CCCOc1ccc(Cc2c(Cl)nc(SC)nc2NC)cc1,35.5% (active)
11,O=C(Nc1nonc1NC(=O)c1cccs1)c1cccs1,52.7% (active)
12,CN(C(=O)c1cccc(NC(=O)Cc2ccc(NC(=O)C3CCCN(C(=O)CCc4ccccc4)C3)cc2)c1)C1CCCCC1 (configuration not stated),45.2% (active)
13,COc1cccc2c1C(=O)c1c(O)c3c(c(O)c1C2=O)CC(O)(C(C)=O)CC3OC1CC(O)C(O)C(C)O1 (configuration not stated),16.1%
14,Cc1sc2ncnc(NCC3COc4ccccc4O3)c2c1C (configuration not stated),57.4% (active)
15,Cc1ccc(S(=O)(=O)CC2CSc3nc4ccccc4n32)cc1 (configuration not stated),50.7% (active)
16,CC1(C)CC(N2CCCC2)=CC(=[N+]2CCCC2)C1,51.4% (active)
17,CC(=O)NC(c1ccc(Cl)cc1Cl)c1ccc2cccnc2c1O (configuration not stated),80.2% (active)
18,O=C(CSc1nnc(Cn2nnc3ccccc32)o1)N(Cc1ccc(F)cc1)c1ccccc1,56.9% (active)
19,COc1cccc2c1C(=O)c1c(O)c3c(c(O)c1C2=O)C[C@@](O)(C(=O)CO)C[C@@H]3OC1CC(N)C(O)C(C)O1 (some centres not stated),82.6% (active)
20,Cc1cccc(-n2c(CNC(=O)c3ccccc3)nnc2SCC(=O)Nc2nccs2)c1,3.06%
21,Cc1ccc(C#CC[N+]2(CC#Cc3ccc(C)cc3)CCCCC2)cc1,67.5% (active)
22,CCN(CC)S(=O)(=O)c1cc(NC(=O)CNc2cccc(S(=O)(=O)N3CCCC3)c2)ccc1C,49.1% (active)
